Compounds without any hit were thinned out: in the full panel of roughly 83,000, 20% have a hit.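 Activity criterion: percent growth below 10, measured after cells in 96-well plates were exposed to a single compound concentration for 48 hours.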 Calls of active or inactive are those of the source.

The assay relates to MDA-MB-231 breast. In words: NCI-60 one-dose screen, 48 h (100 = growth as untreated, 0 = no growth, -100 = all killed). Particulars: 10 µM unless noted.
For the molecule `CC(C)(C)c1ccc(Cn2cc(CSc3nc4ccccc4s3)nn2)cc1`, the growth is 86.2% (inactive).

As for `CCN1CCN(Cc2ccc(Cc3ncc(F)c(-c4cc(F)c5nc(C)n(C(C)C)c5c4)n3)nc2)CC1`, the growth is 53.4% (inactive).

For the molecule `CC(=O)NCC(=O)N1[C@@H]2CC[C@H]1c1ccc(Nc3ncc(C(F)(F)F)c(NC4CCC4)n3)cc12`, the growth was 38.1% [2.5 µM] (inactive).

In the case of `O=C(NOCCO)c1cc(CN2OCCCC2=O)c(F)c(F)c1Nc1ccc(I)cc1F`, the growth is 32.2% (inactive).

In the case of `CC(C)CC(=O)Nc1n[nH]c2c1CN(C(=O)C1CCN(C)CC1)C2(C)C`, the growth was 8.95% (active).

For the molecule `Cc1ccc(N)cc1CN1C(=O)c2ccccc2C1=O`, the growth is 106% (inactive).

With `COCc1c(-c2ccc(NC(=O)Nc3cc(C(F)(F)F)ccc3F)c(F)c2)c2c(N)ncnn2c1CN1CCOCC1`, the growth was -50% (active).

As for `O=C(CNc1nc2ccccc2s1)Nc1ccc(-c2nc3ccccc3s2)cc1`, the growth was 99.2% (inactive).

As for `N#CC[C@H](C1CCCC1)n1cc(-c2ncnc3[nH]ccc23)cn1`, the growth was 60.4% (inactive).

For `C=CC(=O)Nc1cc2c(Nc3ccc(F)c(Cl)c3)ncnc2cc1C#CC(C)(C)N1CCN(C)CC1`, the growth was -90.1% (active).

For the molecule `CC(=O)C1=C(C)NC(SCc2nnc(-c3ccc(C)cc3)o2)=NC1c1ccc(F)cc1` (centres undefined), the growth is 93.6% (inactive).

For the molecule `CNC(=O)c1ccc(Nc2ncc(C(F)(F)F)c(NCc3nccnc3N(C)S(C)(=O)=O)n2)cc1`, the growth was 3.13% (active).

As for `C/C=C/C=N/NC(=S)Nc1ccccc1`, the growth was 89.9% (inactive).

With `COc1cc(N2CCC(N(C)C)CC2)ccc1Nc1ncc(Cl)c(Nc2ccccc2P(C)(C)=O)n1`, the growth is 5.47% (active).

As to `CN1CCN(CCCOc2cccc3nc(Nc4ccc(Cl)c(C(F)(F)F)c4)ccc23)CC1`, the growth is -44.5% (active).

As for `C#Cc1cccc(Nc2ncnc3cc(OC)c(OCCCCCCC(=O)NO)cc23)c1`, the growth is -16.8% (active).

On to `Cc1ccc(-n2nc(C(C)(C)C)cc2NC(=O)NCc2cc(F)ccc2Oc2ccc3c(cnn3CCO)c2)cc1`, for which the growth was 14.1% (inactive).

Turning to `Cn1ccnc1C(=O)/C=C/c1ccc(CC(=O)Nc2ccc(Br)cc2)cc1`, the growth was 10.1% (inactive).

Turning to `Cc1[nH]n(C(N)=S)c(=O)c1N=Nc1ccc(S(=O)(=O)Nc2ccncn2)cc1`, the growth was 84.7% (inactive).

Consider `Cc1[nH]c(/C=C2\C(=O)Nc3ccc(F)cc32)c(C)c1C(=O)NC[C@H](O)CN1CCOCC1`, for which the growth was 29.8% (inactive).

For the molecule `Cn1ncc(Cl)c1-c1cc(C(=O)N[C@H](CN)Cc2cccc(F)c2)sc1Cl`, the growth was -9.49% (active).

Take `Cn1cc(-c2ncnc3ccc(-c4cnc(Cl)c(NS(C)(=O)=O)c4)cc23)c2ccccc21`: the growth was 27.9% (inactive).

Consider `O=[N+]([O-])c1cc(Br)cc2c1[nH]c1ccc(Br)cc12`, for which the growth is 58.4% (inactive).

Regarding `COc1ccc2c(OCc3nnc4ccc(-c5ccccc5)nn34)ccnc2c1`, the growth is 106% [2.5 µM] (inactive).

With `CC(=O)O[C@]1(C)C[C@H](O)[C@]2(O)C=CO[C@H](O[C@@H]3O[C@H](CO)[C@@H](O)[C@H](O)[C@H]3O)[C@@H]21`, the growth is 98.5% (inactive).

Consider `COc1cc2cc(NCc3ccc(F)cc3)nc(C)c2cc1OC`, for which the growth is 45.9% (inactive).

On to `O=C(Nc1nc2cccc(-c3ccc(CN4CCS(=O)(=O)CC4)cc3)n2n1)C1CC1`, for which the growth is 81.8% (inactive).

Turning to `N#Cc1c(-c2ccc(Cl)cc2)csc1NC(=O)Nc1cccc(C(F)(F)F)c1`, the growth is -0.969% (active).

As for `O=C(c1ccc(/C=C/c2n[nH]c3ccccc23)cc1)N1CCNCC1`, the growth was 27.1% (inactive).

On to `Cc1cnc(Nc2ccc(OCCN3CCCC3)cc2)nc1Nc1cccc(S(=O)(=O)NC(C)(C)C)c1`, for which the growth was 6.69% (active).

Take `CO[C@H]1C[C@@H]2CC[C@@H](C)[C@@](O)(O2)C(=O)C(=O)N2CCCC[C@H]2C(=O)O[C@H]([C@H](C)C[C@@H]2CC[C@@H](OCCO)[C@H](OC)C2)CC(=O)[C@H](C)/C=C(\C)[C@@H](O)[C@H](OC)C(=O)[C@H](C)C[C@H](C)\C=C/C=C/C=C/1C`: the growth was 63.1% (inactive).

`COc1cc(F)c(F)c(Nc2ccc(I)cc2F)c1NS(=O)(=O)C1(C[C@H](O)CO)CC1`: the growth is 23% (inactive).

For `Nc1ccc(S(=O)(=O)O)c2cc(S(=O)(=O)O)cc(O)c12`, the growth is 106% (inactive).

For the molecule `COc1cc2ncnc(Nc3ccc(F)c(Cl)c3)c2cc1NC(=O)/C=C/CN1CCCCC1`, the growth is -68.7% (active).

Turning to `COc1ccc(C(=O)N2c3ccccc3Sc3ccccc32)c(F)c1`, the growth is 52.5% (inactive).

Consider `O=S1(=O)OC(c2ccc(O)c(Cl)c2)(c2ccc(O)c(Cl)c2)c2ccccc21`, for which the growth is 109% (inactive).

With `C[C@H](NC(=O)c1c(N)nn2cccnc12)c1cc2cccc(C#Cc3cnn(C)c3)c2c(=O)n1-c1ccccc1`, the growth was 37.8% (inactive).

Turning to `Cc1cc(O)cc(-c2c(-c3ccnc(-c4cccnc4)c3)cnn2C)c1`, the growth was 60.2% (inactive).

Regarding `CN1CCN(CCOc2cc(OC3CCOCC3)c3c(Nc4c(Cl)ccc5c4OCO5)ncnc3c2)CC1`, the growth is 61.3% (inactive).

The record behind these values is PubChem BioAssay (NCI).
